In PubChem BioAssay:
Inconclusive results are not listed. The source made the active and inactive calls.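 Rule for the calls, unless noted: active = viability at or below 10% of carrier control in both of two separate runs; inconclusive = viability at or below 10% in only one of the two runs; inactive = the rest.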

Experiments:
[1] = reducers of endogenous Her2 protein level, primary screen, SKBR3 breast tumor cells, AlphaScreen, ATP viability (AID 461;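 active = Her2 level under about 52% in both replicate screens, with viability over 70% of control, limit read from the data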;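 for Her2 level: lower value means less Her2 protein in the cells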;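 for viability: percent of carrier control wells set as 100% viability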); conditions: 18-24 h, measured here: SKBR3 viability, ATP luminescence, at 10 µM
[2] = molecular target: Receptor tyrosine-protein kinase erbB-2 (Homo sapiens) (UniProt P04626); experiment: as above; conditions: 18-24 h, at 10 µM, stronger effect = lower value
[3] = SK-BR-3 cell growth inhibitors, pilot screen, 24 h, human (AID 572); conditions: SK-BR-3 viability, CellTiter-Glo luminescence, at 10 µM, stronger effect = lower value;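 note: compound exposure lasted between 18 and 24 h rather than exactly 24 h; 100% = carrier-treated control wells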
[4] = HUVEC growth inhibition – cell-based, human, primary screen (AID 575;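 active = viability at or below 30% in both replicate assays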;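 note: 100% = median of untreated cell wells with 0.1% DMSO on each plate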); conditions: HUVEC proliferation, CellTiter-Glo luminescence, 72 h; at 10 µM; stronger effect = lower value
[5] = growth inhibitors of H69AR lung tumor, primary screen, human, duplicate replicates (AID 580;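 active = viability at or under a set limit in both replicates, limit being median viability minus 3 SD, cut at about 48% in these data, passing the limit was not always enough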;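 note: 100% = mean luminescence of untreated wells and 0% = no signal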); conditions: H69AR lung tumor cells viability, ATP luminescence, 72 h; at 10 µM; stronger effect = lower value
[6] = reversal of MRP1-mediated doxorubicin resistance, pilot screen, H69AR cells, doxorubicin co-treatment (AID 601;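 active = viability loss from added drug above about 55%, and viability with drug at most 40%, in both replicates, limit read from the data, passing the limit was not always enough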); conditions: CellTiter-Glo, 72 h, at 10 µM; for differential viability (reversal): stronger effect = higher value
[7] = 384-well plate pilot, post-Golgi transport modulator project, inhibition of yeast transport mutant growth (AID 636; in the data active = inhibition above about 31%); conditions: absorbance 615 nm, about 18 h, stronger effect = higher value
[8] = growth suppression of yeast trafficking mutant, preliminary HTS, modulators of trafficking downstream of Golgi apparatus project, 1536-format plate, OD 615 nm (AID 637; in the data active = inhibition above about 30%); conditions: yeast transport mutant growth, absorbance 615 nm, 18 h; stronger effect = higher value
[9] = OD615 S. cerevisiae growth inhibition, permissive medium, pilot counter-assay, permissive growth control for S. cerevisiae lifespan shortening project (AID 705;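 active = growth inhibition above 25% in both replicates, a cutoff set 3 SD above the mean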); conditions: OD615, 24 h, at 10 µM, stronger effect = higher value
[10] = Restrictive medium S. cerevisiae growth inhibition, OD615, pilot screen of yeast lifespan reduction project, restrictive growth control (AID 706;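 active = growth inhibition above a set limit, 3 SD over mean compound inhibition, in both replicates, cut at about 43% in these data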;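 note: modified DeaD lifespan yeast strain shifted to restrictive glucose medium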); conditions: OD615, 48 h, at 10 µM, stronger effect = higher value
[11] = viability gain of MRP-1-high H69AR cells under doxorubicin, pilot screen, MRP-1 activator project, CellTiter-Glo, duplicate (AID 807;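 active = viability increase at or above a cutoff of the median across tested compounds plus 3 SD, cut at about 8.5% in these data, passing the limit was not always enough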;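 note: compound pretreatment 18-22 h then 72 h combined with doxorubicin; 0% = doxorubicin alone and 100% = vehicle without doxorubicin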); conditions: H69AR viability with doxorubicin, CellTiter-Glo luminescence; at 10 µM; stronger effect = higher value
[12] = growth suppression of beta-catenin knockout HCT116, pilot screen, human colon tumor cells (AID 823;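 active = cell viability at or below a set limit in both duplicate runs, the limit being the all-compound median minus 4 SD, cut at about 23% in these data, passing the limit was not always enough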;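 note: 0% = wells killed by 20 µM Hyamine and 100% = untreated DMSO cell wells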); conditions: CellTiter-Glo, 60 h, at 10 µM, stronger effect = lower value
[13] = growth suppression of PTEN-deleted HCT116, pilot screen, cell-based, HCT116 clonal line, CellTiter-Glo (AID 824;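 active = viability at or below 27.92% in each of two runs, the all-compound median minus 4 SD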;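 note: 0% = 20 µM Hyamine control and 100% = vehicle cell control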); conditions: 60 h, at 10 µM, stronger effect = lower value
[14] = inhibitors of the yeast RAM network, pilot screen, dse1pr::URA3 reporter, 5-FOA selection (AID 869;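 active = inhibition over a set limit, the all-compound mean plus 3 SD, in both replicate runs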;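 note: 0% = DMSO wells with no growth and 100% = 10 µM 1-NA-PP1 with full growth; RAM network block rescues cells from 5-FOA so hits raise OD615 growth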); conditions: S. cerevisiae dse1pr::URA3 5-FOA growth, OD615, 2 d; at 10 µM; stronger effect = higher value; strain carries analog-sensitive mutant Cbk1 kinase
[15] = H69AR cells + 2 uM doxorubicin, measured here: viability with 2 uM doxorubicin, stronger effect = lower value
[16] = H69AR cells, compound alone cytotoxicity

Receptor tyrosine-protein kinase erbB-2 (Homo sapiens), sequence (P04626 whole entry, looked up): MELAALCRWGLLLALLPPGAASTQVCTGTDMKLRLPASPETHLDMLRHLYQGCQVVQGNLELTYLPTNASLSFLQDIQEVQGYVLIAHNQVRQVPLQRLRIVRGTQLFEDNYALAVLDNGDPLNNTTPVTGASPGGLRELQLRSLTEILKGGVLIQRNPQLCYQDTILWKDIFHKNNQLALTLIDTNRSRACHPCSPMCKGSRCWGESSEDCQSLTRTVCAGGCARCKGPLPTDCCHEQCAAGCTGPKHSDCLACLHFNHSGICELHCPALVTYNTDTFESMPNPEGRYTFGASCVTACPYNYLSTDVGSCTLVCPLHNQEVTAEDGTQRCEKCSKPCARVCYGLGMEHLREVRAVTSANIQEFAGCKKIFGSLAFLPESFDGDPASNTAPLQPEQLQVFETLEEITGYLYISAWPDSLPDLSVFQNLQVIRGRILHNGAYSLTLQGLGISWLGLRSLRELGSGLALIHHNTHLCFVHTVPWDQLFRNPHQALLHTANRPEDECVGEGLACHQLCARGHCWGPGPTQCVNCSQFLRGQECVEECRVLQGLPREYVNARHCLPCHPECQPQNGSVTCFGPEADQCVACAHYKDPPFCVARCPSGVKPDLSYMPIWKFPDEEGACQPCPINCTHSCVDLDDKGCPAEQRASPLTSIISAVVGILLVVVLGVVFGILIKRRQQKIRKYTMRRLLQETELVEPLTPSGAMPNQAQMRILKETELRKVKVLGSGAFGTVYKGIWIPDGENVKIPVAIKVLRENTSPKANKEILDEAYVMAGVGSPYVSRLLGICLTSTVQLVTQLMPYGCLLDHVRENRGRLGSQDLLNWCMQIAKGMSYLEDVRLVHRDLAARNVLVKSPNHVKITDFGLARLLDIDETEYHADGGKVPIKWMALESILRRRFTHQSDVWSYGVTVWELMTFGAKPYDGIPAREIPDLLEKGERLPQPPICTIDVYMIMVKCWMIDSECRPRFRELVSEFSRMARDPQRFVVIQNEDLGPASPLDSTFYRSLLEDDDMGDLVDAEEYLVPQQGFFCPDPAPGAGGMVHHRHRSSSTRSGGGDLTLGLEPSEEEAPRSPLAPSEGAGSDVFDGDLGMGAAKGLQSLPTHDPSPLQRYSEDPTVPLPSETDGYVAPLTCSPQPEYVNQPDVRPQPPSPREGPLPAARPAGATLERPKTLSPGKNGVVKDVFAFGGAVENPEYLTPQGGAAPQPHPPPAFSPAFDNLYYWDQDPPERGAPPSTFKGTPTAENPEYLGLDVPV

Row | SMILES | viability [1] [%] | Her2 level [2] | viability [3] | viability [4] | viability [5] | differential viability (reversal) ([6]; H69AR cells + 2 uM doxorubicin) | viability [6, 15] [%] | viability [6, 16] [%] | inhibition [7] | inhibition [8] | growth inhibition [9] | growth inhibition [10] | viability increase [11] | viability [12] | viability [13] | inhibition [14]
1 | CC1Cc2ccccc2N1C(=O)COC(=O)Cn1nnc(-c2ccccc2)n1 (configuration not stated) | 110 | 92.5% (inactive) | 110% (inactive) | 88.5% (inactive) | 81% (inactive) | 7.38% (inactive) | 73.6 | 81 | -5.27% (inactive) | 3.65% (inactive) | – | – | – | – | – | –
2 | COc1ccc(-n2c(=O)cc(N3CCN(Cc4ccccc4)CC3)[nH]c2=O)cc1 | 87 | 105% (inactive) | 87% (inactive) | 94% (inactive) | 92.7% (inactive) | -17.5% (inactive) | 110 | 92.7 | 0.26% (inactive) | -4% (inactive) | – | – | – | – | – | –
3 | CCN1CCN(c2c(Cl)cccc2NC(=O)c2ccc3c(c2)OCCO3)CC1 | 80 | 84.5% (inactive) | 80% (inactive) | 95.2% (inactive) | 81.7% (inactive) | 1.33% (inactive) | 80.4 | 81.7 | -5% (inactive) | 3% (inactive) | – | – | – | – | – | –
4 | C=CCNC(=O)CNS(=O)(=O)c1ccc(F)cc1 | 87 | 95.5% (inactive) | 87% (inactive) | 92.5% (inactive) | 95.4% (inactive) | 1.88% (inactive) | 93.6 | 95.4 | -1.45% (inactive) | 0% (inactive) | – | – | – | – | – | –
5 | CC(C)(C)c1ccc(OCC(=O)O)cc1 | 102 | 96.5% (inactive) | 102% (inactive) | 108% (inactive) | 104% (inactive) | 13.4% (inactive) | 91 | 104 | -5.73% (inactive) | 8.69% (inactive) | – | – | – | – | – | –
6 | CCOC(=O)c1ccc(NC(=O)CSc2nnc(COc3ccccc3)n2C)cc1 | 110 | 113% (inactive) | 110% (inactive) | 85.3% (inactive) | 107% (inactive) | 8.77% (inactive) | 98.1 | 107 | -1.3% (inactive) | -9.67% (inactive) | – | – | – | – | – | –
7 | O=C(Oc1cc2oc(=O)c3c(c2cc1Cl)CCCC3)c1ccco1 | 82 | 87% (inactive) | 82% (inactive) | 89.6% (inactive) | 80.2% (inactive) | -13.1% (inactive) | 93.2 | 80.2 | 1.28% (inactive) | -4% (inactive) | -14.7% (inactive) | -13.7% (inactive) | -3.67% (inactive) | 108% (inactive) | 104% (inactive) | 1.97% (inactive)
8 | CCOc1ccc2[nH]cc(C(=O)N3CCN(CC)CC3)c(=O)c2c1 | 98 | 104% (inactive) | 98% (inactive) | 91.2% (inactive) | 89.6% (inactive) | -14.2% (inactive) | 104 | 89.6 | 2.67% (inactive) | 19% (inactive) | – | – | – | – | – | –
9 | CC12COC3(C(=O)Nc4ccc(Cl)cn4)CC1CCC32C (configuration not stated) | 72 | 112% (inactive) | 72% (inactive) | 82.9% (inactive) | 94.6% (inactive) | 9.46% (inactive) | 85.1 | 94.6 | 0% (inactive) | -10% (inactive) | -15.9% (inactive) | -9.37% (inactive) | -0.46% (inactive) | 85.3% (inactive) | 85.7% (inactive) | 0.735% (inactive)
10 | CCOC(=O)c1[nH]c(C)c(C(=O)Nc2ccccc2F)c1C | 89.5 | 75.5% (inactive) | 89.5% (inactive) | 61.8% (inactive) | 16.1% (active) | -51% (inactive) | 67.1 | 16.1 | -4.47% (inactive) | 4.13% (inactive) | – | – | – | – | – | –
11 | O=C(CCCn1c(=S)[nH]c2cc3c(cc2c1=O)OCO3)N1CCN(c2ccccc2F)CC1 | 77 | 95% (inactive) | 77% (inactive) | 68% (inactive) | 83.7% (inactive) | -9.88% (inactive) | 93.6 | 83.7 | -4.32% (inactive) | -2.95% (inactive) | – | – | – | – | – | –
12 | O=C(C1CCCO1)N1CCc2ccccc21 (configuration not stated) | 85 | 92.5% (inactive) | 85% (inactive) | 94% (inactive) | 92.4% (inactive) | -5.42% (inactive) | 97.8 | 92.4 | -4.8% (inactive) | -0.32% (inactive) | – | – | – | – | – | –
13 | O=C(CSc1nnc(C2COc3ccccc3O2)o1)N1CCCc2ccccc21 (configuration not stated) | 85.5 | 78% (inactive) | 85.5% (inactive) | 60.9% (inactive) | 92.3% (inactive) | -3.22% (inactive) | 95.5 | 92.3 | -5.26% (inactive) | -4% (inactive) | – | – | – | – | – | –
14 | Cc1ccc(N2C(N)=NC(N)=NC23CCCC3)c(C)c1 | 98.5 | 95% (inactive) | 98.5% (inactive) | 99.8% (inactive) | 106% (inactive) | 20.6% (inactive) | 85 | 106 | -4.68% (inactive) | 1.11% (inactive) | – | – | – | – | – | –
